# Test results as given in PubChem BioAssay (NCATS).
# Records with an inconclusive call do not appear. Active and inactive are the calls of the source. The call rests on the fitted dose curve; in most records, active means well fitted curve in the direction sought with a large enough effect; inconclusive means small, poorly fitted or top-dose-only effect, or another doubt; inactive means no such curve, though single readings can be large; an effect the other way counts as inactive or inconclusive.
# Experiments:
# [1] = qHTS of pediatric cancer cell lines to identify multiple opportunities for drug repurposing: Primary screen for TC32 cells (AID 1347089); further: nearly all actives have a fitted effect of over 60% in size; further: potency means the concentration at half of the fitted maximal effect
# Procedure, shortened: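 Luminescent CellTiter-Glo read-out of metabolically active TC32 cells after 48 h compound exposure. Primary: MIPE 11-point, 0.78 nM–46 µM; NPC 8-point, 0.59 nM–46 µM. Confirmatory: 11-point dilutions.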
# [2] = qHTS of pediatric cancer cell lines to identify multiple opportunities for drug repurposing: Primary screen for DAOY cells (AID 1347090); further: potency means the concentration at half of the fitted maximal effect; nearly all actives have a fitted effect of over 55% in size
# Procedure, shortened: (§1)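 Cell viability, CellTiter-Glo luminescence; 500-1,000 cells/well, 8- or 11-point titration, 48 h compound exposure at 37 degrees C, 5% CO2. Controls: DMSO neutral, bortezomib 2.3 µM final as positive.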
# [3] = qHTS of pediatric cancer cell lines to identify multiple opportunities for drug repurposing: Primary screen for SJ-GBM2 cells (AID 1347091); further: potency means the concentration at half of the fitted maximal effect
# Procedure, shortened: as §1
# [4] = qHTS of pediatric cancer cell lines to identify multiple opportunities for drug repurposing: Primary screen for A673 cells (AID 1347092); further: potency means the concentration at half of the fitted maximal effect; nearly all actives have a fitted effect of over 45% in size
# Procedure, shortened: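 A673 cells (500-1,000 cells/well in growth media) were pre-incubated 5 h at 37 degrees C, then exposed to compounds for 48 h. Viability was read as CellTiter-Glo luminescence; concentration-response curves came directly from the primary screen.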
# [5] = qHTS of pediatric cancer cell lines to identify multiple opportunities for drug repurposing: Primary screen for SK-N-MC cells (AID 1347093); further: potency means the concentration at half of the fitted maximal effect
# Procedure, shortened: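 Metabolically active cells were quantified by ATP-dependent luminescence (CellTiter-Glo, 15 min at room temperature) following 48 h treatment. Cells had been plated at 500-1,000 per well and settled for 5 h beforehand.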
# [6] = qHTS of pediatric cancer cell lines to identify multiple opportunities for drug repurposing: Primary screen for BT-37 cells (AID 1347094); further: potency means the concentration at half of the fitted maximal effect
# Procedure, shortened: (§2)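 Following a 5-hour attachment period, cells at 500-1,000/well received compounds and were cultured for 48 hours. CellTiter-Glo was added and luminescence read to estimate viable, metabolically active cells.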
# [7] = qHTS of pediatric cancer cell lines to identify multiple opportunities for drug repurposing: Primary screen for NB-EBc1 cells (AID 1347095); further: potency means the concentration at half of the fitted maximal effect
# Procedure, shortened: as §2
# [8] = qHTS of pediatric cancer cell lines to identify multiple opportunities for drug repurposing: Primary screen for Saos-2 cells (AID 1347097); further: potency means the concentration at half of the fitted maximal effect; nearly all actives have a fitted effect of over 40% in size
# Procedure, shortened: as §2
# [9] = qHTS of pediatric cancer cell lines to identify multiple opportunities for drug repurposing: Primary screen for NB1643 cells (AID 1347099); further: potency means the concentration at half of the fitted maximal effect; nearly all actives have a fitted effect of over 50% in size
# Procedure, shortened: as §2
# [10] = qHTS of pediatric cancer cell lines to identify multiple opportunities for drug repurposing: Primary screen for LAN-5 cells (AID 1347100); further: potency means the concentration at half of the fitted maximal effect
# Procedure, shortened: (§3)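 Cells (500-1,000/well) rested 5 h, then received compounds for 48 h; metabolically active cells were measured by CellTiter-Glo luminescence. Final concentrations spanned up to 46 µM (MIPE, 11-point) or 0.59 nM-46 µM (NPC, 8-point) in primary screens, 11-point in follow-ups.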
# [11] = qHTS of pediatric cancer cell lines to identify multiple opportunities for drug repurposing: Primary screen for BT-12 cells (AID 1347101); further: potency means the concentration at half of the fitted maximal effect; nearly all actives have a fitted effect of over 25% in size
# Procedure, shortened: as §3
# [12] = qHTS of pediatric cancer cell lines to identify multiple opportunities for drug repurposing: Primary screen for Rh18 cells (AID 1347102); further: nearly all actives have a fitted effect of over 65% in size; further: potency means the concentration at half of the fitted maximal effect
# Procedure, shortened: as §3
# [13] = qHTS of pediatric cancer cell lines to identify multiple opportunities for drug repurposing: Primary screen for OHS-50 cells (AID 1347103); further: potency means the concentration at half of the fitted maximal effect; nearly all actives have a fitted effect of over 40% in size
# Procedure, shortened: as §3
# [14] = qHTS of pediatric cancer cell lines to identify multiple opportunities for drug repurposing: Primary screen for RD cells (AID 1347104); further: potency means the concentration at half of the fitted maximal effect; nearly all actives have a fitted effect of over 55% in size
# Procedure, shortened: as §2
# [15] = qHTS of pediatric cancer cell lines to identify multiple opportunities for drug repurposing: Primary screen for MG 63 (6-TG R) cells (AID 1347105); further: potency means the concentration at half of the fitted maximal effect; nearly all actives have a fitted effect of over 50% in size
# Procedure, shortened: as §2
# [16] = qHTS of pediatric cancer cell lines to identify multiple opportunities for drug repurposing: Primary screen for U-2 OS cells (AID 1347096); further: nearly all actives have a fitted effect of over 50% in size
# Procedure, shortened: as §3
# [17] = qHTS of pediatric cancer cell lines to identify multiple opportunities for drug repurposing: Primary screen for control Hh wild type fibroblast cells (AID 1347106);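 further: series mostly up to about 46 µM; a drop in luminescence marks cytotoxicity and a rise apparent proliferation; nearly all actives have a fitted effect of over 55% in size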
# Procedure, shortened: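 Cells (500-1,000/well) in growth media were settled 5 h at 37 degrees C, then given compounds for 48 h. Viability was read as CellTiter-Glo luminescence. Primary runs used MIPE at 11 points (0.78 nM-46 µM) and NPC at 8 points (0.59 nM-46 µM); follow-ups used 11 points.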
# [18] = qHTS of pediatric cancer cell lines to identify multiple opportunities for drug repurposing: Primary screen for SK-N-SH cells (AID 1347098); further: potency means the concentration at half of the fitted maximal effect; nearly all actives have a fitted effect of over 65% in size
# Procedure, shortened: as §3
Structure (SMILES),Potency [1],Potency [2],Potency [3],Potency [4],Potency [5],Potency [6],Potency [7],Potency [8],Potency [9],Potency [10],Potency [11],Potency [12],Potency [13],Potency [14],Potency [15],Potency [16],Potency [17],Potency [18]
CCCCOc1c(C(=O)c2c(F)cc(C)cc2F)cnc2n[nH]cc12,inactive,11.8 µM (active),1180 nM (active),2350 nM (active),1660 nM (active),17.2 µM (active),2350 nM (active),3.72 µM (active),2.96 µM (active),4.18 µM (active),6.11 µM (active),inactive,5.44 µM (active),18.7 µM (active),11.8 µM (active),–,–,–
CC(C)c1nn(-c2c(Cl)cccc2Cl)c2nc(Cc3ccc(OCCO)cc3)[nH]c(=O)c12,0.131 µM (active),0.0743 µM (active),41.8 nM (active),37.2 nM (active),41.8 nM (active),0.0968 µM (active),93.5 nM (active),–,–,–,0.0544 µM (active),–,–,–,–,inactive,inactive,–
OCCCNc1cc(-c2ccnc(Nc3cccc(Cl)c3)n2)ccn1,0.37 µM (active),0.187 µM (active),83.3 nM (active),46.9 nM (active),105 nM (active),0.243 µM (active),93.5 nM (active),0.148 µM (active),–,–,0.193 µM (active),–,0.153 µM (active),–,–,–,–,–
COc1ccc(F)c(F)c1C(=O)c1cnc(NC2CCN(S(C)(=O)=O)CC2)nc1N,5.87 µM (active),3.72 µM (active),743 nM (active),1480 nM (active),1870 nM (active),3.43 µM (active),296 nM (active),2.35 µM (active),–,–,3.43 µM (active),–,3.06 µM (active),5.26 µM (active),–,–,–,2.71 µM (active)
O=C(NC1CCNCC1)c1[nH]ncc1NC(=O)c1c(Cl)cccc1Cl,2.34 µM (active),1.18 µM (active),833 nM (active),59 nM (active),526 nM (active),1.37 µM (active),1870 nM (active),1.66 µM (active),–,–,1.93 µM (active),–,–,0.332 µM (active),3.72 µM (active),–,–,1.71 µM (active)
Cc1[nH]nc2ccc(-c3cncc(OC[C@@H](N)Cc4ccccc4)c3)cc12,4.66 µM (active),2.96 µM (active),743 nM (active),235 nM (active),526 nM (active),1.22 µM (active),469 nM (active),2.96 µM (active),0.935 µM (active),0.372 µM (active),1.72 µM (active),3.32 µM (active),–,–,2.96 µM (active),–,–,1.52 µM (active)
CC(C)(C)c1cnc(CSc2cnc(NC(=O)C3CCNCC3)s2)o1,1.31 µM (active),0.935 µM (active),187 nM (active),46.9 nM (active),332 nM (active),0.385 µM (active),935 nM (active),0.743 µM (active),–,–,0.432 µM (active),–,0.273 µM (active),–,–,–,–,1.52 µM (active)
